Only some compounds are listed: those with a hit (about 1.5% of all), similar ones and a draw of the others.
PV pol inh – poliovirus RdRp elongation inhibitors, primary screen, biochemical, fluorescence polarization, total intensity; Genome polyprotein (Poliovirus type 1 (strain Mahoney)), P03300; poliovirus polymerase elongation; stronger effect = lower value; % elongation, % (compound at 16.7 µg/mL); 0.66% of 150,000 active; in the data active = % elongation below about 90%
Mtb MbtI inh – MbtI salicylate synthase inhibitors, primary screen, biochemical, fluorescence intensity; P9WFX0; purified MbtI enzyme, fluorescence intensity read-out; inhibition, % (test concentration not listed); 0.89% of 100,000 active; in the data active = inhibition mostly above about 56%, no sharp cut-off; inactive = mostly below about 77%
AID504770 – growth inhibition of E. coli YBA685, primary screen, V. cholerae RctB inhibitors. E. coli YBA685 rctB-dependent plasmid, OD600 growth, 3 h; stronger effect = lower value. z-score (no concentration beside the values). 0.27% of 130,000 active. AID 504770, 2011; in the data active = z-score below about -2, passing the limit was not always enough
MenB inh – M. tuberculosis MenB inhibitors, primary screen, biochemical, absorbance. 1,4-dihydroxy-2-naphthoyl-CoA synthase (Mycobacterium tuberculosis (strain ATCC 25618 / …. MenB enzyme assay, absorbance read-out. inhibition, % (no concentration beside the values). 0.43% of 100,000 active. AID 540299, 2011; in the data active = inhibition above about 21%, passing the limit was not always enough
Target sequence (P9WNP5 whole entry, looked up): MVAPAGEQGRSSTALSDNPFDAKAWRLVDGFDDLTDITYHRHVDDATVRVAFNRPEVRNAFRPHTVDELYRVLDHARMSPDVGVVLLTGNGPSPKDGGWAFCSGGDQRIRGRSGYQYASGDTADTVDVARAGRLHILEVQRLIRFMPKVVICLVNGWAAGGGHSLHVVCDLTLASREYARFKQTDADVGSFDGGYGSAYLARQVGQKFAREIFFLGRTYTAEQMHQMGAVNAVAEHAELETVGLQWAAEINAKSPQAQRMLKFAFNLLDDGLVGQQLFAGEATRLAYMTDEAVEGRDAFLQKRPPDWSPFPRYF
Numbers stand for hits; 0 = inactive; - = no result given.

SMILES	PV pol inh	Mtb MbtI inh	AID504770	MenB inh
NNC(=O)Cc1ccccc1	0	0	0	0
O=C(O)CCC(=O)OC[C@@H](NC(=O)C(Cl)Cl)[C@H](O)c1ccc([N+](=O)[O-])cc1	0	0	0	0
COCc1c(CSSCc2cnc(C)c(O)c2COC)cnc(C)c1O	86	0	0	38
Cc1cccc(OCCn2cnc3ccccc32)c1	-	-	0	-
NC(=S)NCC1CCCO1 (centres undefined)	0	89	0	0
Cc1occc1-c1nnc2sc(-c3cccc(F)c3)nn12	0	95	0	0
O=C(O)CN1CCCCC1	0	0	0	31
CC(=O)NCCNc1nc2c(S(=O)(=O)c3ccc(C)cc3)nnn2c2ccccc12	0	0	0	0
O=C(Nc1ccccc1C(=O)O)c1cccs1	0	89	0	0
COc1ccc(OC)c(CNC(=O)c2cc3c(-c4ccc(OC)c(OC)c4)nn(C)c3s2)c1	0	-	-	-
O=C1C=CC(=O)N1c1ccc(N2CCOCC2)cc1	0	93	0	0
O=c1c2c(nc3cc(-c4ccco4)[nH]n13)CCCC2	0	0	0	33
O=C(O)COc1ccc(-c2nnco2)cc1	89	0	0	0
CCOC(=O)c1c(NC(=O)c2ccc(S(=O)(=O)N3CCCC(C)C3)cc2)sc2c1CC(C)(C)NC2(C)C (centres undefined)	0	-	-	-
CCC(CC)NC(=O)c1ccc[nH]c1=S	0	93	0	0
N#Cc1c(NC(=O)/C=C/c2cccs2)sc2c1CCC2	-	-	0	-
Cn1sc(=O)c2ccc(S(=O)(=O)NCCc3ccncc3)cc21	-	-	-2.5	-
CC(NC(=O)C1CCN(c2ncccn2)CC1)c1ccncc1 (centres undefined)	0	0	0	0
Cc1cc(N2CCC(C(O)(c3ccccc3)c3ccccc3)CC2)nc(C)n1	0	0	0	0
CC(=O)n1c(=S)[nH]c2ccccc21	0	101	0	0
CS(=O)(=O)c1ccc(F)cc1	0	0	0	0
Oc1ccccc1C1OCC(C2CC=CCC2)CO1 (centres undefined)	0	0	0	36
Clc1ccc2nc(CSc3ncccn3)cn2c1	0	0	0	0
Cc1noc(C)c1COC(=O)CCc1nc2cc(C(F)(F)F)ccc2n(Cc2ccccc2)c1=O	0	0	0	0
O=C(O)c1ccc2c(c1)ncn2C1CCCCC1	0	0	0	0
SMILES	PV pol inh	Mtb MbtI inh	AID504770	MenB inh
CCN(CC)c1ccc(NS(=O)(=O)c2cc3[nH]c(=O)c(=O)[nH]c3cc2C)c(C)c1	85	-	-	-
O=c1cc(-c2c(F)c(F)c(F)c(F)c2F)oc2ccccc12	-	-	0	-
O=C(OCn1nnc2ccccc2c1=O)C1CCCCN1S(=O)(=O)c1ccccc1 (centres undefined)	0	0	0	0
N/C(=N\O)c1ccncc1	0	0	0	0
C=CCNC(=O)c1cc(-c2ccccc2)on1	0	0	0	34
CCCCNC(=O)C1CCN(Cc2ccccc2OCC)CC1	0	0	0	0
N#C/C(=C/c1ccccc1)c1ccc(C#N)cc1	0	0	0	0
CCC(C)Sc1n[nH]c(=S)s1 (centres undefined)	0	99	0	0
CCCC(C(=O)NC1CCCC1)N(C(=O)Cn1nnc(-c2ccc(C)o2)n1)c1ccccc1 (centres undefined)	0	0	0	0
COc1cccc(N2CCN(C(=O)C3=NNC(=O)CC3)CC2)c1	0	0	0	0
CC(C)=C1C(=O)Nc2ccc(S(=O)(=O)N3CCCCC3)cc21	0	0	0	0
CC(C)c1ccccc1NN	79	-	0	0
C=CCn1cn[nH]c1=S	0	61	0	0
CC(C)CNC(=O)c1ccccc1S(=O)(=O)N1CCCCC1	0	94	0	0
COc1ccc(COCC(O)CN(C)Cc2ccc3c(c2)OCCO3)cc1 (centres undefined)	0	0	0	0
Cc1cc(=O)oc2c(/C=N/c3ccccn3)c(O)ccc12	88	0	0	0
CCN(C(=O)c1cc(S(=O)(=O)N2CCc3ccccc32)cn1C)c1ccc(OC)cc1	0	0	0	0
CN(N)P(=S)(c1ccccc1)N(C)N	76	93	0	0
O=C(CSc1nnc(Cc2ccccc2)o1)N(c1ccccc1)c1ccccc1	0	75	0	0
Cc1cc(=O)[nH]c(SCc2cn3ccccc3n2)n1	-	-	0	-
CN(C)CCN1CCNCC1	0	0	0	34
CCc1nn2c(=O)cc(COC(=O)c3ccc4c(c3)OCO4)nc2s1	0	-	-	-
O=c1cc(-c2c(F)c(F)c(F)c(F)c2F)oc2c(F)c(F)c(F)c(F)c12	90	0	0	0
Cc1cccn2cc(CSc3nc4ccccc4o3)nc12	0	0	0	0
COc1cc(N(C(=O)c2cnccn2)C(C(=O)NCc2ccccc2)c2cccs2)ccc1-n1cnnn1 (centres undefined)	0	0	0	0
SMILES	PV pol inh	Mtb MbtI inh	AID504770	MenB inh
Cc1ccc(C(=O)Nc2ccccc2C)cc1	0	0	0	0
COc1nc(Nc2ccccc2)nc(NC(C)C)n1	0	0	0	0
CCOC(=O)C1=C(C)NNC(=Nc2cccc(C)c2C)S1	80	86	0	0
COc1ccc(-c2nn(-c3ccccc3)cc2C(=O)N(C)C)cc1OC	0	0	0	0
c1csc(CNC2CC2)c1	0	0	0	0
Cn1cnnc1S/C=C/C(=O)c1ccc(Cl)cc1	0	85	0	0
CCOC(=O)c1sc(SCC(=O)c2ccc(Cl)cc2Cl)nc1C	86	0	0	0
CCCN(CCC)S(=O)(=O)c1ccc(C(=O)Nc2cc(C(F)(F)F)cc(C(F)(F)F)c2)cc1	-	-	0	-
NC(=O)CSc1nc2ccccc2s1	0	82	0	0
N#CCC(=O)c1ccccc1	0	0	0	-
CCN(CC)C(=O)c1cc(-c2ccc(C)cc2)on1	0	-	0	0
Cc1sc2nc3n(c(=O)c2c1-c1ccccc1)CCC3	76	0	0	0
COCCn1c(C)cc(/C=N/n2c(Cc3cccc4ccccc34)n[nH]c2=S)c1C	0	73	0	0
CCOC(=O)c1ccc(N)cc1	0	0	0	0
Cc1cc(NC(=O)CNCC2CCCCC2)no1	0	0	0	0
COc1ccc(OCCSc2nc(C)cc(=O)[nH]2)cc1	0	0	0	51
CC(C)(C)OC(=O)NC1CCN(C(=O)Nc2ccccc2)CC1	0	0	0	0
Oc1ccc(NCc2ccc(Br)cc2)cc1	0	0	0	0
CN(C(=S)NCc1ccc2c(c1)OCO2)C1CCS(=O)(=O)C1 (centres undefined)	88	84	0	0
COC(=O)CCC(=O)Nc1sc(C)c(C)c1C(N)=O	-	-	0	-
O=C1NC(=O)N(c2ccc(Cl)cc2)C(=O)/C1=C/c1ccc(Cl)cc1	0	0	0	0
CCCSc1nc2ccc(S(=O)(=O)N3CCOCC3)cc2[nH]1	64	93	0	0
CCOC(=O)C1=NN(c2ccccc2)C(=O)/C1=C\c1ccc(N(C)C)cc1	0	98	0	0
CCN1CCN(C(=O)C2=CC(c3ccc(F)cc3)=NS(=O)(=O)N2C)CC1	0	0	0	0
